# Laboratory results reported in PubChem BioAssay (Tox21).
# Several values for one entry are separate records, joined by “and”; a condition that tells them apart may be missing. Equal entries are not always repeated. Records with an inconclusive call do not appear. Entries that show only a call come without a potency. The source holds several records for some structures; these can differ, active in one and inactive in another. Activity calls are given as the source filed them. Unless noted, the call rests on the fitted dose curve; in most records, active means well fitted curve in the direction sought with a large enough effect in the repeat runs; inconclusive means weak or mixed curves; inactive means no such curve, though single readings can be large; an effect the other way counts as inactive or inconclusive.
# What was measured:
# [1] = biological target: Acetylcholinesterase (Homo sapiens) (UniProt P22303); test: Acetylcholinesterase (AChE) small molecule antagonists: enzyme-based qHTS assay (AID 1347397; calls by dose curve; further: nearly all actives have a fitted effect of over 55% in size); conditions: Potency: AChE enzyme activity inhibition; outcome: AChE enzyme activity inhibition
# Summary of the method: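 Recombinant human AChE (50 mU/mL) preincubated with compound 30 min at room temperature; acetylthiocholine plus DTNB then added, and thiocholine formation read colorimetrically after 10 min at room temperature. DMSO served as vehicle control.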
# [2] = biological target: Acetylcholinesterase (Homo sapiens) (UniProt P22303); test: Acetylcholinesterase (AChE) small molecule antagonists: fluorescence cell-based qHTS assay (AID 1347398; calls by dose curve; further: nearly all actives have a fitted effect of over 50% in size); conditions: Potency: AChE activity; outcome: AChE activity
# Summary of the method: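 SH-SY5Y cells (2000/well), attached overnight, incubated with compound 30 min at 37 C. Acetylthiocholine plus Thiolite Green then added for 40 min at room temperature. Thiocholine fluorescence (Ex/Em 490/520 nm) reports cellular AChE activity.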
# [3] = biological target: Cytochrome P450 2D6 (Homo sapiens) (UniProt P10635); test: Cytochrome P450 Family 2 Subfamily D Member 6 (CYP2D6) small molecule antagonists: luciferase reporter qHTS assay (AID 1671196); further: nearly all actives have a fitted effect of over 50% in size; further: potency means the concentration at half of the fitted maximal effect
# Summary of the method: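 Each well received CYP2D6 with its proluciferin substrate and chemical, sat 10 min, then got NADPH regeneration solution for 1 h at room temperature. Luminescence in RLU served as the activity measure.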
# [4] = biological target: Cytochrome P450 2C19 (Homo sapiens) (UniProt P33261); test: Cytochrome P450 Family 2 Subfamily C Member 19 (CYP2C19) small molecule antagonists: luciferase reporter qHTS assay (AID 1671197); further: nearly all actives have a fitted effect of over 65% in size; further: potency means the concentration at half of the fitted maximal effect
# Summary of the method: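 CYP2C19 P450-Glo, 1536-well qHTS. Cpd + enzyme/proluciferin substrate 10 min RT; + NADPH regen, 37C 1 h; stop with luciferin detection reagent, 20 min RT, luminescence (RLU). Pos ctrl ketoconazole.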
# [5] = biological target: Cytochrome P450 2C9 (Homo sapiens) (UniProt P11712); test: Cytochrome P450 Family 2 Subfamily C Member 9 (CYP2C9) small molecule antagonists: luciferase reporter qHTS assay (AID 1671198); further: nearly all actives have a fitted effect of over 50% in size; further: potency means the concentration at half of the fitted maximal effect
# Summary of the method: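 P450-Glo proluciferin substrate with CYP2C9 enzyme; 10 min RT preincubation, then NADPH regeneration 1 h at 37C; luciferin detection reagent 20 min RT, luminescence in relative luminescence units.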
# [6] = biological target: Voltage-gated inwardly rectifying potassium channel KCNH2 (Homo sapiens) (UniProt Q12809); test: Human Ether-a-go-go-Related Gene (hERG) channel small molecule antagonists: fluorescence cell-based qHTS assay (AID 1671200); further: nearly all actives have a fitted effect of over 50% in size; further: potency means the concentration at half of the fitted maximal effect
# Summary of the method: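 hERG-U2OS cells plated overnight at 37 C, loaded with FluxOR II dye 1 h at RT in dark; after 10 min, thallium stimulus added. Fluorescence (480/540 nm) read kinetically for 2 min at 1 s intervals.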
# [7] = biological target: Cytochrome P450 3A4 (Homo sapiens) (UniProt P08684); test: Cytochrome P450 Family 3 Subfamily A Member 4 (CYP3A4) small molecule antagonists: luciferase reporter qHTS assay (AID 1671201); further: nearly all actives have a fitted effect of over 50% in size; further: potency means the concentration at half of the fitted maximal effect
# Summary of the method: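 P450-Glo CYP3A4 luminescent assay: compounds preincubated 10 min at room temperature with enzyme and proluciferin substrate, NADPH regeneration added, 1 h room-temperature reaction, stopped with luciferin detection reagent; luminescence read after 20 min. Ketoconazole positive control.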
# [8] = biological target: Cytochrome P450 1A2 (Homo sapiens) (UniProt P05177); test: Cytochrome P450 Family 1 Subfamily A Member 2 (CYP1A2) small molecule antagonists: luciferase reporter qHTS assay (AID 1671199); further: nearly all actives have a fitted effect of over 50% in size; further: potency means the concentration at half of the fitted maximal effect
# Summary of the method: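 Enzymatic CYP1A2 assay, human, luminescent: 10 min compound–enzyme–substrate preincubation, 1 h NADPH-dependent turnover, 20 min detection step, room temperature throughout. Reduced light indicates lower CYP1A2 activity.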
# [9] = biological target: Acetylcholinesterase (Homo sapiens) (UniProt P22303); test: Acetylcholinesterase (AChE) small molecule antagonists: enzyme-based qHTS assay with human liver microsomes (AID 1347399; calls by dose curve; further: nearly all actives have a fitted effect of over 60% in size); conditions: Potency: qHTS inhibition; outcome: qHTS inhibition
# Summary of the method: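 Recombinant human AChE (50 mU/mL in the enzyme mix) and human liver microsomes (0.25 mg/mL final) were preincubated with compound and NADPH (0.25 mg/mL final) for 30 min at 37 C. Acetylthiocholine/DTNB was then added; thiocholine was read colorimetrically after 10 min at room temperature.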
# Cytochrome P450 2C19 (Homo sapiens), sequence (P33261 whole entry, looked up): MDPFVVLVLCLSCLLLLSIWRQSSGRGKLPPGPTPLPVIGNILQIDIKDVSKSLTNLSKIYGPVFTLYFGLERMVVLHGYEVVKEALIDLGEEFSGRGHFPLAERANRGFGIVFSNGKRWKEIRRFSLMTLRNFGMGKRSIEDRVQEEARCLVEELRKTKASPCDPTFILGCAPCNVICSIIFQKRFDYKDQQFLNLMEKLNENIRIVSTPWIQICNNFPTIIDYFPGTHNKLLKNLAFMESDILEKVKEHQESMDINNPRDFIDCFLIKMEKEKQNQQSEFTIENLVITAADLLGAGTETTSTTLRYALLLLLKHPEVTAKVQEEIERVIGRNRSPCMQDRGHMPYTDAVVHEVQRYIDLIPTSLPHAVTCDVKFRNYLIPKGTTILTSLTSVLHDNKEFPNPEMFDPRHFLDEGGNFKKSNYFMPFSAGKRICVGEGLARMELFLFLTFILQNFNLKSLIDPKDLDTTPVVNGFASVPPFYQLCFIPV
# Cytochrome P450 3A4 (Homo sapiens), sequence (P08684 whole entry, looked up): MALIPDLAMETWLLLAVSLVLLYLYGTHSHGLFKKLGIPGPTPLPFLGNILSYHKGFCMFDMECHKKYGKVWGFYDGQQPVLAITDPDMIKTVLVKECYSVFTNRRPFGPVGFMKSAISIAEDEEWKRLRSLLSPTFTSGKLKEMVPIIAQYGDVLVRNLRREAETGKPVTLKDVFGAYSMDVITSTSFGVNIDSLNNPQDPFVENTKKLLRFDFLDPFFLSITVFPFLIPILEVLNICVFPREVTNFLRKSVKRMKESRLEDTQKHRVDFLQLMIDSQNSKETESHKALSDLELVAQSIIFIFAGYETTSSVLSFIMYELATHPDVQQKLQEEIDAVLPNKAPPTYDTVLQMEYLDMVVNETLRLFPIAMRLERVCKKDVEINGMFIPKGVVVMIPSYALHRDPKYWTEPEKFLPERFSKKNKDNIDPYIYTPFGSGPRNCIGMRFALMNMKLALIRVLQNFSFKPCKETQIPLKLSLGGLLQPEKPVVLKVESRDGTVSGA
# Acetylcholinesterase (Homo sapiens), sequence (P22303 whole entry, looked up): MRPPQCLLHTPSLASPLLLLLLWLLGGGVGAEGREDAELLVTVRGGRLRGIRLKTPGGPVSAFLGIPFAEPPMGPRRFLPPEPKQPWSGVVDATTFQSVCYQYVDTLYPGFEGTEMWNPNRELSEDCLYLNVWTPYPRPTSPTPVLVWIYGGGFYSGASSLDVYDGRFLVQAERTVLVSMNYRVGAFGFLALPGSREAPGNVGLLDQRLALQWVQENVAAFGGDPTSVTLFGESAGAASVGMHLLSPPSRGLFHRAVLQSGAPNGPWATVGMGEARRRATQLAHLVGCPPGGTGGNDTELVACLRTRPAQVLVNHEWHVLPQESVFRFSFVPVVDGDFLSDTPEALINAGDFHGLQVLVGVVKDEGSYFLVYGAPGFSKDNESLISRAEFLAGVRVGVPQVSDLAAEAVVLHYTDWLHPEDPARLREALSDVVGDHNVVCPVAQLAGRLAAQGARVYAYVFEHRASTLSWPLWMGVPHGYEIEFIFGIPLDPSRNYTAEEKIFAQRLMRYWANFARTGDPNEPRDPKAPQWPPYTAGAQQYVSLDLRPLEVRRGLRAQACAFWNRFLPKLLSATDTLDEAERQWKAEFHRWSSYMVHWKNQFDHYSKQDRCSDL
# Voltage-gated inwardly rectifying potassium channel KCNH2 (Homo sapiens), sequence (Q12809 whole entry, looked up): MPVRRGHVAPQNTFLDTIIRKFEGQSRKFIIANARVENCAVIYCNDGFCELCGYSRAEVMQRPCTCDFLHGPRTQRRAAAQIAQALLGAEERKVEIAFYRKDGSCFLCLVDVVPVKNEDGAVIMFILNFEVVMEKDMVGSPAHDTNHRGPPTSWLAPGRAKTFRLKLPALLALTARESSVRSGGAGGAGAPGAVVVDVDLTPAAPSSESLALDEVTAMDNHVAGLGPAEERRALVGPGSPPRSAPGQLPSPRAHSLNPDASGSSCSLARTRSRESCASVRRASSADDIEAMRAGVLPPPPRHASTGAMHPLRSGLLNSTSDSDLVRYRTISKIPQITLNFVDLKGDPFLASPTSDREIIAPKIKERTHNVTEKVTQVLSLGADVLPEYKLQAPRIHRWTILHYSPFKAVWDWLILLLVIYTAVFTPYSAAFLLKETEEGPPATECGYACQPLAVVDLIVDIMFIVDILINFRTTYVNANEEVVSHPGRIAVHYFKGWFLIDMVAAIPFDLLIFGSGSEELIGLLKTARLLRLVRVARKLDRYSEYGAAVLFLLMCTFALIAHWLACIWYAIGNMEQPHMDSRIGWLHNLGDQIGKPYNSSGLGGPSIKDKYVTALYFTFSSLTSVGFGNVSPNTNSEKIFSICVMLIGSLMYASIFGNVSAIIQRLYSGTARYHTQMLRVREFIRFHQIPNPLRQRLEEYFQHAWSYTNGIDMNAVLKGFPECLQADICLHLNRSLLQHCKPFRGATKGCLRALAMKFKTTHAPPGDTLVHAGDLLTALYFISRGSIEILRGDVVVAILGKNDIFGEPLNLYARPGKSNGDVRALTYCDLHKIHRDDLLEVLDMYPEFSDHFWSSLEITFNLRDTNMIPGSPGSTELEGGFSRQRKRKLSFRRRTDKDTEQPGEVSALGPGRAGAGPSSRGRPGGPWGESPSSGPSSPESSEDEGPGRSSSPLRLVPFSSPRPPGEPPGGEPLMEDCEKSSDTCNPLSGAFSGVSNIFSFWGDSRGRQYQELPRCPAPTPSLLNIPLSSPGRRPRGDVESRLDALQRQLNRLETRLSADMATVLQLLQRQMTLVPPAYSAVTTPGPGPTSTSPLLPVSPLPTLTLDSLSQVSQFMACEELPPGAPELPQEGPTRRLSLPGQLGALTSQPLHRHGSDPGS
# Cytochrome P450 2D6 (Homo sapiens), sequence (P10635 whole entry, looked up): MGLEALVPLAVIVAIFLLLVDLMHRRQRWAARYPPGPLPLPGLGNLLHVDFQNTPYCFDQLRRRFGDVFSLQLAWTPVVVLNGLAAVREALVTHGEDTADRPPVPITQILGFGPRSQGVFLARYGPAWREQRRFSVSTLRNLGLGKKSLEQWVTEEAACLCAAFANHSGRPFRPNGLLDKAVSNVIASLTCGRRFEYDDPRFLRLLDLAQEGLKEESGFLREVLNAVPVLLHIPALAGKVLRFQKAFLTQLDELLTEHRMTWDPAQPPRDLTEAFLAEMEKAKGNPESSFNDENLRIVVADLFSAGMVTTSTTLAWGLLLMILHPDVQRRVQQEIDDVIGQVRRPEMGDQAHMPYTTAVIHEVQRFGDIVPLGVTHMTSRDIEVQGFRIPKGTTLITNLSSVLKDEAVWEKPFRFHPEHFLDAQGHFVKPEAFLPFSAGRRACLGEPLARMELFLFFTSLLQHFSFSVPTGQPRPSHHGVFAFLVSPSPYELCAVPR
# Cytochrome P450 1A2 (Homo sapiens), sequence (P05177 whole entry, looked up): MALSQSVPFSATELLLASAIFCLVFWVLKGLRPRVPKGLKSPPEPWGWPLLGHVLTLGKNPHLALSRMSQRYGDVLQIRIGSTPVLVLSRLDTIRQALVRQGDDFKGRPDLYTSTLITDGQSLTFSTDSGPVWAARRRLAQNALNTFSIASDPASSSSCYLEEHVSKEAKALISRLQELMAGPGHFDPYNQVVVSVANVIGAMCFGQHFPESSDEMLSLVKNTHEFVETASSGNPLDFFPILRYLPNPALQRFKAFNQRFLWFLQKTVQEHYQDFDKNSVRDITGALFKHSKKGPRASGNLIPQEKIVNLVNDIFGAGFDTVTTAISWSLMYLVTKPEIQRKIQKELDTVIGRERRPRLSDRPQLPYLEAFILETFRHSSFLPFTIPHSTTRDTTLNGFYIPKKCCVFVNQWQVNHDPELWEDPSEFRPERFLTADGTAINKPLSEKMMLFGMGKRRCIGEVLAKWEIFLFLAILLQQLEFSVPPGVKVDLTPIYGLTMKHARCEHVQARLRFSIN
# Cytochrome P450 2C9 (Homo sapiens), sequence (P11712 whole entry, looked up): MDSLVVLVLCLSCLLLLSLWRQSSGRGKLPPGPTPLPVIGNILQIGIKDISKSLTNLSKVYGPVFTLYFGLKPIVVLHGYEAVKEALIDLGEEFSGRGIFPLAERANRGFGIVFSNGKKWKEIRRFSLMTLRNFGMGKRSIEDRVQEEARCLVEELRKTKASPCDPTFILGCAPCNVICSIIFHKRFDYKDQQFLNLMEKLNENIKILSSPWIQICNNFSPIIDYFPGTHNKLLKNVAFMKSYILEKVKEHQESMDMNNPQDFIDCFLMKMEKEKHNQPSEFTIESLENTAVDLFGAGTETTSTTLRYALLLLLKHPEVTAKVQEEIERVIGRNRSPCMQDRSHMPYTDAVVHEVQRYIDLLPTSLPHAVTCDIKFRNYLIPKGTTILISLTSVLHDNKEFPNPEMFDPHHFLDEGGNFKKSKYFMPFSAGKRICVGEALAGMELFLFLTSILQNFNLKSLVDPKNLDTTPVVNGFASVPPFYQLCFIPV
Compound,Potency [1],Potency [2],Potency [3],Potency [4],Potency [5],Potency [6],Potency [7],Potency [8],Potency [9]
O=P(O)(O)CN(CP(=O)(O)O)CP(=O)(O)O,inactive,inactive,inactive,inactive,inactive,inactive,inactive,,
BrCC1CO1 (configuration not stated),inactive,inactive,inactive,inactive,inactive,inactive,inactive,inactive,
CC(C)[C@]12CC(=O)[C@H](C)[C@H]1C2,inactive,inactive,inactive,inactive,inactive,inactive,inactive,inactive,
O=S1(=O)OCCO1,inactive,inactive,inactive,,inactive,inactive,inactive,,
CCOC(=O)CC(SP(=S)(OC)OC)C(=O)OCC (configuration not stated),inactive,inactive,inactive,178 nM (active) and 436 nM (active),1.19 µM (active) and 1.38 µM (active),inactive,,2.24 µM (active) and 1.62 µM (active),
CC#Cc1cc(C)nc(Nc2ccccc2)n1,inactive,inactive,inactive,,35.5 µM (active),inactive,63.2 µM (active),1.59 µM (active),
CCOc1cc(OP(=S)(OC)OC)nc(CC)n1,inactive,inactive,inactive,35.6 µM (active),,inactive,inactive,,
[P]#[In],inactive,inactive,inactive,inactive,inactive,inactive,inactive,inactive,
Cc1ccc2cc(C)ccc2c1,inactive,inactive,inactive,inactive,inactive,inactive,inactive,,
CC(C)(N)Cc1ccc(Cl)cc1,inactive,inactive,3.09 µM (active),inactive,inactive,inactive,inactive,,
COc1cc(CCN)cc(OC)c1OC,inactive,inactive,inactive,inactive,inactive,inactive,inactive,38.7 µM (active),
COc1ccc(CN2CCNCC2)c(OC)c1OC,inactive,inactive,,,,inactive,,,inactive
ClCC1CO1 (configuration not stated),inactive,inactive,inactive,24.3 µM (active),inactive,inactive,inactive,inactive,
O=c1[nH]oc2c1CCNC2,inactive,,inactive,inactive,inactive,inactive,inactive,,
Oc1ccc(Cc2ccc(O)cc2)cc1,inactive,inactive,,inactive,inactive,inactive,inactive,,
Cn1c(N)nc2c3cccnc3ccc21,inactive,,12 µM (active),inactive,inactive,inactive,inactive,16.9 µM (active),inactive
CCCN1CCC[C@@H]2Cc3nc(N)ncc3C[C@H]21,inactive,,11 µM (active),inactive,,inactive,inactive,inactive,inactive
C[C@@H](N)[C@@H](O)c1ccccc1,,,17.4 µM (active),21.9 µM (active),inactive,inactive,inactive,inactive,
Cc1cccc2sc3nncn3c12,inactive,,15.9 µM (active),inactive,inactive,inactive,20 µM (active),31.7 µM (active),inactive
CCOC(=O)c1ncn2c1CN(C)C(=O)c1c(I)cccc1-2,inactive,inactive,,,,inactive,inactive,inactive,
c1cncc([C@@H]2CCCCN2)c1,inactive,inactive,,39.9 µM (active),,inactive,,,
N#CC(Br)(Br)C(N)=O,,,71 µM (active),,,inactive,inactive,,
CCOC(=O)C(Cl)Cc1cc(-n2nc(C)n(C(F)F)c2=O)c(F)cc1Cl (configuration not stated),inactive,,,,7.1 µM (active),24.5 µM (active),35.6 µM (active),28.3 µM (active),inactive
CS(=O)(=O)Cl,inactive,inactive,,inactive,inactive,inactive,inactive,,
O=C(O)C(Cl)Br (configuration not stated),inactive,inactive,,inactive,inactive,inactive,inactive,,

Compound,Potency [1],Potency [2],Potency [3],Potency [4],Potency [5],Potency [6],Potency [7],Potency [8],Potency [9]
O=C1CC(=O)NC(=O)N1,inactive,inactive,,inactive,inactive,inactive,inactive,inactive,
BrCc1ccc(Br)cc1,,,,,,inactive,inactive,,inactive
CCOP(=S)(OCC)Oc1ccc(Cl)cc1Cl,inactive,,inactive,0.399 µM (active),3.56 µM (active),inactive,2.83 µM (active),2.83 µM (active),inactive
O=[N+]([O-])c1cccc(CCl)c1,,,,,,inactive,,,
CN1C(=O)COc2c(C(=O)NC3CN4CCC3CC4)cc(Cl)cc21 (configuration not stated),,,inactive,inactive,inactive,inactive,inactive,inactive,inactive
NC(=O)CS(=O)C(c1ccccc1)c1ccccc1 (configuration not stated),inactive,inactive,,24.5 µM (active),inactive,inactive,inactive,,
C[N+]1(C)CCCCC1,,,inactive,inactive,,inactive,inactive,,
N[C@@H](Cc1ccc(Oc2cc(I)c(O)c(I)c2)c(I)c1)C(=O)O,,inactive,inactive,inactive,11 µM (active),inactive,,inactive,inactive
Oc1ccc2c3c1O[C@H]1[C@@H](O)C=C[C@H]4[C@@H](C2)NCC[C@@]341,,,,inactive,inactive,inactive,inactive,inactive,
CCCC(C)C1(CC)C(=O)N=C(S)NC1=O (configuration not stated),,,,,,inactive,,,
C=CCC1(C(C)CC)C(=O)NC(=O)NC1=O (configuration not stated),inactive,,inactive,,,inactive,,21.9 µM (active),
CC[C@@H](CO)NC(=O)[C@@H]1C=C2c3cccc4[nH]cc(c34)C[C@H]2N(C)C1,,,,,,inactive,inactive,,inactive
CCC1(c2cccc(O)c2)CCCCN(C)C1 (configuration not stated),,,15.5 µM (active),inactive,,inactive,inactive,inactive,
CS(=O)(=O)c1ccc(C(=O)C2C(=O)CCCC2=O)c(Cl)c1COCC(F)(F)F,inactive,,inactive,inactive,6.33 µM (active),inactive,,inactive,inactive
CCCN1CCC[C@@H]2Cc3[nH]ncc3C[C@H]21,inactive,,30.9 µM (active),inactive,inactive,inactive,inactive,inactive,inactive
CCC(=O)OC1(c2ccccc2)CCN(C)CC1,,,37.5 µM (active),inactive,inactive,inactive,inactive,inactive,
Cc1ccc(S(=O)(=O)N[C@@H](CCCCN)C(=O)CCl)cc1,,,17.4 µM (active),38.9 µM (active),inactive,inactive,,inactive,inactive
C=CCN1CC[C@]23CCCC[C@H]2[C@H]1Cc1ccc(O)cc13,,,,,inactive,inactive,,,
C[C@H](CN1CCOCC1)C(C(=O)N1CCCC1)(c1ccccc1)c1ccccc1,inactive,,43.3 µM (active),,,inactive,,,inactive
CC(C)(C)c1cc(O)ccc1O,inactive,,63.3 µM (active) and inactive,39.9 µM (active) and 56.4 µM (active),31.7 µM (active),inactive,inactive,39.9 µM (active),inactive
CCc1cc(OC)c(C[C@H](C)N)cc1OC,,,4.16 µM (active),inactive,inactive,inactive,,,
COc1ccc2c(C(=O)c3ccc(Cl)cc3)c(C)n(CC(=O)O)c2c1,inactive,,inactive,,15.5 µM (active),inactive,inactive,inactive,inactive
CC[C@H](O)C(C[C@H](C)N(C)C)(c1ccccc1)c1ccccc1,inactive,,1.44 µM (active),inactive,inactive,inactive,,inactive,inactive
NNC(N)=O,inactive,inactive,,,,inactive,inactive,36.5 µM (active),
